# Source: PubChem (National Center for Advancing Translational Sciences (NCATS))
# Most compounds without a hit are left out; they make up all but 14% or so of the library.
# Pf growth 96h: P. falciparum growth inhibition at 96 hours; P. falciparum luciferase reporter growth, 96 h; Potency, µM (doses to about 28.7 µM), for the others: at the highest dose activity change, negative = inhibition, usual class: inhibitors; 320,000 tested, 6.9% active; AID 504834; further: potency means the concentration at half of the fitted maximal effect
#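 Two-generation exposure (96 h) targets delayed-death phenotype. Reporter parasites carrying integrated firefly luciferase, in red cells at 2% hematocrit and 0.05% parasitemia final, kept at 37 C, 5% CO2; luminescence loss indicates inhibition.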
# Pf growth 48h: P. falciparum growth inhibition at 48 hours (one generation) | P. falciparum luciferase growth in erythrocytes, 48 h | Potency, µM (titrated, usually from 28.7 µM), without a hit: at the highest dose activity change, negative = inhibition, most hits filed as inhibitors | AID 504832 | 310,000 tested, 5.9% active; further: potency means the concentration at half of the fitted maximal effect
#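 First compound was added to culture medium, then infected red cells at 0.1% parasitemia and 2% hematocrit (final). After incubation at 37 C under 5% CO2, luciferase detection reagent was dispensed and light output recorded.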
# Sm TGR inh: S. mansoni TGR enzyme inhibition. Q962Y6. purified TGR, DTNB reduction, TNB absorbance 405 nm. Potency, µM (highest dose often 114 µM), without a hit: at the highest dose activity change, negative = inhibition, most hits filed as inhibitors. 360,000 tested, 3% active. AID 485364; further: potency means the concentration at half of the fitted maximal effect; nearly all actives have a fitted effect of over 60% in size
#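 First, TGR (20 nM dispensed) and NADPH were mixed with compound. Second, a 15 min room-temperature incubation followed. Third, further NADPH and then DTNB were added to start the reaction. Finally, TNB absorbance was monitored kinetically.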
# HCMV inh: human cytomegalovirus inhibition; activity change, negative = inhibition, % at 57.5 µM; 410,000 tested, 4.5% active; AID 1259415; HFF cells, HCMV-luciferase reporter, 72 h; active compounds read low; in the data active means activity change below about -60%; inconclusive means no clear call, values can overlap the other calls; inactive means above about -39%
#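 Compounds were evaluated in HFFs infected with an HCMV luciferase reporter virus (MOI 1 PFU/cell). Luciferase in lysates collected 72 h post infection served as the replication measure.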
# Giardia FBPA inh: blocks Giardia fructose-bisphosphate aldolase activity; purified Giardia FBPA; Potency, µM (doses to about 59.6 µM), without a hit: at the highest dose activity, negative = inhibition, usual class: inhibitors; A8B2U2; 290,000 tested, 0.71% active; further: potency means the concentration at half of the fitted maximal effect; nearly all actives have a fitted effect of over 55% in size
# Target sequence (A8B2U2 whole entry, looked up): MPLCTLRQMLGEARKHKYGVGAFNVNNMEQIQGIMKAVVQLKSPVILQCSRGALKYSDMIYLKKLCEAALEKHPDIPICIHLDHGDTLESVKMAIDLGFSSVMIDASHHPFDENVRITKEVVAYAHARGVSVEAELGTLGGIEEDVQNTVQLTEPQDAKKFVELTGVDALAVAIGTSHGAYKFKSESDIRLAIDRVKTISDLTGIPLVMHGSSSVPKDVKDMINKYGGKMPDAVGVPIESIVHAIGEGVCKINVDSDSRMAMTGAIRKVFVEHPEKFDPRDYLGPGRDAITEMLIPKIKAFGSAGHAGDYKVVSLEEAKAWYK
#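 40 nM FBPA preincubated 10 min at RT with compound (up to 57.5 uM final), then substrate plus GAPDH/TPI/NAD/arsenate coupling and diaphorase/resazurin added. Fluorescence read after 20 min at RT, 525/598 nm.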
# Numbers without * were called inactive; i = inactive; ? = inconclusive; / = no result given; [ ] = another dose, or the depositor's remark. Unless noted, the call rests on the fitted dose curve; in most records, active means well fitted curve in the direction sought with a large enough effect; inconclusive means small, poorly fitted or top-dose-only effect, or another doubt; inactive means no such curve, though single readings can be large; an effect the other way counts as inactive or inconclusive. On the % scale 0 is the no-effect control and ±100 the full control effect.
SMILES,Pf growth 96h,Pf growth 48h,Sm TGR inh,HCMV inh,Giardia FBPA inh
O=C(Nc1ccc2ccccc2n1)c1ccccc1,i,-3.3%,8.0%,70.3,-1.0%
CC(=O)Nc1ccc(NC(=O)CCSCCc2ccccn2)cc1,4.5%,5.8%,2.9%,32.6,-6.2%
COc1ccc(OC)c(CCNC(=O)CN2C(=O)COc3ccc(S(=O)(=O)N4CCOCC4)cc32)c1,-19.0%,14.4%,-15.5%,-72.4*,-6.8%
CC(C)COc1ccc(C(=O)Nc2cccc(-c3nc4ccccc4[nH]3)c2)cc1,/,/,1.9%,-2.2,/
COC(=O)c1ccc(-c2sc3nc(N4CCOCC4)c4c(c3c2N)CCCC4)o1,9.28µM*,9.1%,-9.0%,-10.6,-11.3%
COc1ccc2oc(=N)c(C(=O)Nc3ccc(F)cc3)cc2c1,?,6.0%,2.1%,-61.7*,-6.5%
N#C/C(=C\c1ccc(Cl)cc1Cl)c1nc(-c2cccc(Cl)c2)cs1,/,/,1.8%,3.8,/
COc1ccc(C(CCN2CCCC(C)C2)c2c(O)cc(OC)cc2OC)cc1 (centres undefined),/,/,/,/,-18.0%
COc1ccc(C=Cc2ccc3ccccc3n2)c(OC)c1,/,/,/,-87.6*,/
Cc1ccc(NC(=O)CN(C)S(=O)(=O)c2cccc3cccnc23)cc1,2.7%,/,-31.5%,?,2.1%
CC1(C)CC(N2CCCC2)=CC(=[N+]2CCCCC2)C1,?,0.828µM*,-5.8%,-92.5*,0.8%
C[C@H](c1ccccc1)N1C[C@H](COCc2ccccc2)Oc2cc(N3CCC[C@H]3C(N)=O)ccc2S1(=O)=O,/,/,/,-12.6,/
Cc1cc2cc(C(c3nnnn3C3CCCC3)N(Cc3cccnc3)Cc3ccco3)c(=O)[nH]c2cc1C (centres undefined),2.33µM*,/,?,-66.5*,-6.2%
CC(=O)c1ccc(NS(=O)(=O)c2c(C)cc(C)cc2C)cc1,31.1%,3.3%,/,?,-13.2%
COc1cccc(-c2cc3c(Nc4ccc(OC)cc4C)nccc3n2C)c1,/,/,/,-2.2,/
O=C(NCC(c1ccco1)N1CCCC1)c1cc(S(=O)(=O)N2CCOCC2)ccc1Cl (centres undefined),?,?,-14.0%,0.0,/
C#CCOCCOCCOCCNc1nc(N2CCN(C(=O)[C@H](Cc3ccc(O)cc3)n3cc([C@@H](N)C(C)CC)nn3)CC2)nc(N2CCN(C(=O)[C@H](Cc3cc4ccccc4[nH]3)n3cc([C@@H](N)C(C)CC)nn3)CC2)n1 (some centres undefined),?,?,62.0%,/,-7.7%
CCOc1ccc(NC(=O)C2(c3ccc(OC)c(OC)c3)CCCC2)cc1,1.65µM*,?,-5.4%,-4.4,-6.4%
COc1ccc(C(Nc2ccccn2)c2c(NC(=O)c3ccco3)sc(C)c2C)cc1 (centres undefined),?,4.65µM*,4.4%,?,0.4%
CCc1cc2c(=O)c(-c3nc4ccccc4n3C)coc2c(CN2CCCCC2C)c1O (centres undefined),?,?,-1.3%,29.5,-9.9%
Cn1c(=O)n(C)c2cc(N3CCOCC3)c(NC(=O)c3ccc(F)cc3)cc21,9.28µM*,?,-10.4%,-19.1,/
Cc1ccc2nc(C)cc(C(=O)OCC(=O)Nc3cccnc3Cl)c2c1,2.5%,?,0.9%,-76.4*,2.6%
COc1ccc(CN(C(=O)c2nsc(Cl)c2Cl)C(C(=O)NC2CCCC2)c2ccc(C)cc2)cc1 (centres undefined),10.4µM*,?,-6.0%,?,-3.5%
COCCOc1ccc(C(F)(F)F)cc1NC(=O)COC(=O)c1c(C)noc1C,4.65µM*,9.28µM*,-24.0%,33.2,-4.9%
Cn1nnnc1Sc1ncnc2scc(-c3ccc([N+](=O)[O-])cc3)c12,3.7µM*,13.1µM*,?,-100.2*,/
SMILES,Pf growth 96h,Pf growth 48h,Sm TGR inh,HCMV inh,Giardia FBPA inh
C[C@H](CCC(=O)NCC(=O)O)[C@H]1CC[C@H]2C3[C@H](O)C[C@@H]4C[C@H](O)CC[C@]4(C)[C@H]3C[C@H](O)[C@]12C (some centres undefined),6.6%,15.3%,-3.8%,-32.0,/
COCCN1CCN(C(=O)c2ccc3oc(CCc4ccccc4)nc3c2)CC1,-17.2%,26.7%,-26.2%,30.2,/
COc1ccc(C(C(=O)NC2CCCC2)N(C(=O)c2snc(C(N)=O)c2N)c2cc(C)ccc2OC)cc1OC (centres undefined),?,?,6.9%,-6.9,-6.9%
CCN(CC)CCCNc1oc(-c2ccccc2[N+](=O)[O-])nc1C#N,2.62µM*,?,-21.3%,-2.4,?
Nn1c(SCc2ccccc2)nc2ccccc21,82.9%,44.4%,-2.2%,59.4,/
CCC(C)C(NC(=O)c1ccccc1NC(=O)c1ccc(OC)cc1)C(=O)NCCCn1ccnc1 (centres undefined),?,?,-10.9%,10.3,-8.6%
COc1ccc(OCC(=O)Nc2nnc3n2CCS3)cc1,/,/,61.4%,3.4,/
COc1cc(-c2ccc(N=Nc3ccc4c(S(=O)(=O)O)cc(S(=O)(=O)O)c(N)c4c3O)c(OC)c2)ccc1N=Nc1ccc2c(S(=O)(=O)O)cc(S(=O)(=O)O)c(N)c2c1O,/,/,/,/,14.1µM*
CN(C)S(=O)(=O)c1ccc(NC(=O)Cc2ccc(S(=O)(=O)N3CCOCC3)s2)cc1,9.28µM*,?,-10.2%,-36.5,-15.8%
CC(=O)OC[C@@H]1O[C@@H](O/N=C2/C[C@@H](O)[C@@H](O)[C@@H]3[C@@H]4C(=O)N(C5CCCCC5)C(=O)[C@H]4CC[C@H]23)[C@H](OC(C)=O)[C@H](OC(C)=O)[C@@H]1OC(C)=O,/,/,/,/,-1.3%[12.9 µM]
O=C(NCCCn1ccnc1)c1csc2ccccc12,10.4µM*,-14.4%,7.0%,-20.0,-0.5%
O=C(N/N=C1\CCCc2ccccc21)c1ccc([N+](=O)[O-])cc1Cl,6.9%,?,-3.4%,84.3,7.5%
Cc1cccc(OCCCCCn2ccnc2)c1C,?,?,-24.0%,-80.8*,0.7%
Cc1cc(N2CCN(C/C=C/c3ccccc3)CC2)n2ncnc2n1,?,0.0%,1.9%,-91.3*,14.7%
CCOc1ccc(C(C)=O)cc1CC(C(N)=O)C(N)=O,-55.1%,/,-19.9%,0.1,0.1%
CC(C)(C)[C@H]1COC(=O)[C@@H](Cc2ccc(F)cc2)CC/C=C/C[C@@H](CC(=O)N[C@H](CO)Cc2ccccc2)C(=O)N1,/,/,/,-10.3,/
CCOc1ccccc1C(=O)Nc1cccc(-c2ccc(N3CCOCC3)nn2)c1,9.28µM*,?,-1.5%,24.8,/
O=C(c1ccc(F)cc1)N(c1ccccc1F)C(CCc1ccccc1)c1nc2ccccc2[nH]1 (centres undefined),/,/,/,11.4,/
CC(C)CNC(=S)N1CCN(C(c2ccccc2)c2ccccc2)CC1,2.08µM*,?,2.5%,-11.7,-1.0%
COc1ccccc1N(CC(=O)Nc1ccccc1C(=O)NCC(C)C)S(C)(=O)=O,/,8.28µM*,0.9%,?,1.6%
C=CCN1C(C(=O)c2ccccc2)=C(OC(=O)COc2ccccc2)c2ccccc2S1(=O)=O,?,-10.2%,11.2µM*,-35.2,-4.5%
c1ccc(CC2CCN(C(c3cccs3)c3nnnn3C3CCCC3)CC2)cc1 (centres undefined),/,1.85µM*,-12.9%,/,-3.6%
Cc1cc(C)c(S(=O)(=O)Nc2ccc3c(c2)CCC3)c(C)c1,?,-10.7%,9.0%,-84.9*,-18.1%
c1ccc(-n2nnnc2-c2cnc(-c3ccncc3)nc2-c2cccs2)cc1,?,10.4µM*,-5.7%,-21.9,-11.0%
Cc1ccc(CNC(=O)C(=O)NCC(c2cccnc2)N2CCN(c3ccc(F)cc3)CC2)cc1 (centres undefined),/,/,-5.4%,?,/
COc1ccc(C(=O)NC(C(=O)OCC(=O)Nc2sccc2C(N)=O)C(C)C)cc1 (centres undefined),-14.8%,11.7µM*,-13.6%,-0.1,/
C[C@H]1[C@@H](c2ccccc2)Oc2c(Cl)cccc2S(=O)(=O)N1C,/,/,/,-19.2,/
Cc1ccc(C(C)(C)NC(=O)C2CCC(=O)N(CC3CCCCC3)C2)cc1 (centres undefined),?,-1.4%,-19.3%,-26.7,6.4%
